In PubChem BioAssay (NCATS):
Results filed as inconclusive are left out. The source made the active and inactive calls. Calls follow the shape of the dose curve; as a rule, active = well fitted curve in the direction sought with a large enough effect; inconclusive = small, poorly fitted or top-dose-only effect, or another doubt; inactive = no such curve, though single readings can be large; an effect the other way counts as inactive or inconclusive.

Experiments:
[1] = Quantitative highthroughput screen to assess conditional lethalithy of NOMO1 cells grown in RPMI1640 with untreated serum (RPMI+s) (AID 1963876); details: NOMO1 AML cells in RPMI+serum, CellTiter-Glo viability, 48 h; series mostly up to 45.8 µM;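 also: 100% = DMSO wells and 0% = empty wells without cells; nearly all actives have a fitted effect of over 35% in size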
Method in brief: (§1)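 Each medium arm—HPLM with 10% dialyzed FBS, or RPMI1640 with 5 mM glucose and 10% untreated or dialyzed FBS—was screened against an 11-point, 3-fold compound titration for 48 h at 37 °C, with CellTiter-Glo luminescence as endpoint.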

[2] = Quantitative highthroughput screen to assess conditional lethalithy of NOMO1 cells grown in RPMI1640 with dialyzed fetal bovine serum (RPMI+ds) (AID 1963877); details: NOMO1 in RPMI+dialyzed FBS viability, ATP luminescence, 48 h; series mostly up to 45.8 µM;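 also: 100% = DMSO control wells and 0% = empty wells; nearly all actives have a fitted effect of over 30% in size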
Method in brief: as §1

[3] = Quantitative highthroughput screen to assess conditional lethalithy of NOMO1 cells grown in Human Plasma-Like Medium with dialyzed fetal bovine serum (HPLM+ds) (AID 1963878); details: NOMO1 AML cells in HPLM+ds, CellTiter-Glo viability, 48 h; series mostly up to 45.8 µM;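 also: 100% = DMSO wells and 0% = empty wells on each plate; nearly all actives have a fitted effect of over 35% in size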
Method in brief: as §1

[4] = Quantitative highthroughput screen to assess conditional lethalithy of P12 Ichikawa cells grown in Human Plasma-Like Medium with dialyzed fetal bovine serum (HPLM+ds) (AID 1963879); details: ATP luminescence, 48 h; Potency: viability; series mostly up to 45.8 µM; also: nearly all actives have a fitted effect of over 35% in size
Method in brief: as §1

[5] = Quantitative highthroughput screen to assess conditional lethalithy of P12 Ichikawa cells grown in RPMI1640 with dialyzed fetal bovine serum (RPMI+ds) (AID 1963880); details: ATP luminescence, 48 h; Potency: P12-Ichikawa viability; series mostly up to 45.8 µM;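 also: 100% = DMSO wells and 0% = empty wells on each plate; nearly all actives have a fitted effect of over 35% in size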
Method in brief: as §1

[6] = Quantitative highthroughput screen to assess conditional lethalithy of P12 Ichikawa cells grown in RPMI1640 with untreated serum (RPMI+s) (AID 1963881); details: ATP luminescence, 48 h; Potency: viability; series mostly up to 45.8 µM
Method in brief: as §1

[7] = Quantitative highthroughput screen to assess conditional lethalithy of SEM cells grown in Human Plasma-Like Medium with dialyzed fetal bovine serum (HPLM+ds) (AID 1963882); details: SEM B-ALL cells in HPLM+ds, CellTiter-Glo viability, 48 h; series mostly up to 45.8 µM; also: nearly all actives have a fitted effect of over 35% in size
Method in brief: as §1

[8] = Quantitative highthroughput screen to assess conditional lethalithy of SEM cells grown in RPMI1640 with unreated serum (RPMI+s) (AID 1963883); details: SEM B-ALL cells, CellTiter-Glo viability, 48 h; series mostly up to 45.8 µM
Method in brief: as §1

[9] = Quantitative highthroughput screen to assess conditional lethalithy of SEM cells grown in RPMI1640 with dialyzed fetal bovine serum (RPMI+ds) (AID 1963884); details: SEM B-ALL cells, RPMI+dialyzed FBS, CellTiter-Glo viability, 48 h; series mostly up to 45.8 µM
Method in brief: as §1

[10] = Cellular viability qHTS for adrenocortical cancer (ACC) cell line SW-13 (AID 1963989); details: SW-13 ACC cells viability, CellTiter-Glo, 48 h; activity (max response): stronger effect = lower value;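 also: cells grown in serum-free medium with ITS supplement; % is scaled to controls: 0 for no effect and ±100 for the full control effect; nearly all actives have a fitted effect of over 65% in size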
Method in brief: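 Here, serum-free SW-13 cultures were dosed up to 46 uM. Following 48 h, ATP-dependent luminescence (CellTiter-Glo) reported viable cells, and logistic modeling produced IC50 values.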

[11] = Cellular viability qHTS for adrenocortical cancer (ACC) cell line NCI-H295R (AID 1963990); details: CellTiter-Glo ATP luminescence, 48 h; series mostly up to 46.1 µM; also: nearly all actives have a fitted effect of over 60% in size; also: potency is read from the fitted curve at half-maximal effect
Method in brief: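 Viability of NCI-H295R after 48 h of treatment (final up to 46 uM) measured through cellular ATP luminescence.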

O=C1C[C@@H](c2ccc(O)cc2)Oc2cc(O)cc(O)c21
inactive: Potency [1] | Potency [2] | Potency [3] | Potency [4] | Potency [5] | Potency [6] | Potency [7] | Potency [8] | Potency [9] | activity (max response) [10] -16.9% | Potency [11]

CCN(CC)CCn1c(=O)c(Cc2ccc(OC)cc2)nc2ccccc21
inactive: Potency [1] | Potency [2] | Potency [3] | Potency [4] | Potency [5] | Potency [6] | Potency [7] | Potency [8] | Potency [9] | activity (max response) [10] -3.48% | Potency [11]

COC(=O)C1=C(C)NC(C)=C(C(=O)OC(C)C)C1c1cccc2nonc12 (stereo unspecified)
inactive: Potency [1] | Potency [2] | Potency [3] | Potency [4] | Potency [5] | Potency [6] | Potency [7] | Potency [8] | activity (max response) [10] 6.25%

CC(C)(C)c1cc(C(=O)O)c(NC(=O)Nc2ccc3[nH]ncc3c2)s1
inactive: Potency [1] | Potency [2] | Potency [3] | Potency [4] | Potency [5] | Potency [6] | Potency [7] | Potency [8] | activity (max response) [10] -7.47% | Potency [11]

CCC(C)(C)c1ccc(CC(C)CN2C[C@@H](C)O[C@@H](C)C2)cc1 (stereo partly specified)
inactive: Potency [1] | Potency [2] | Potency [3] | Potency [4] | Potency [5] | Potency [6] | Potency [7] | Potency [8] | Potency [9]
active: Potency [11] 18.4 µM

O=c1c(-c2ccc(O)cc2)coc2cc(O)ccc12
inactive: Potency [1] | Potency [2] | Potency [3] | Potency [4] | Potency [5] | Potency [6] | Potency [7] | Potency [8] | Potency [9] | activity (max response) [10] -14.3%

Nc1cccc(S(=O)(=O)N2CCCN(S(=O)(=O)c3ccc4c(c3)OCCO4)CC2)c1
inactive: Potency [1] | Potency [2] | Potency [3] | Potency [4] | Potency [5] | Potency [6] | Potency [7] | Potency [8] | activity (max response) [10] -19.9% | Potency [11]
